From PubChem BioAssay
Tgondii IFNg = T. gondii growth inhibition with IFN-gamma, primary screen, cell-based. 3.8% of 69,000 active. Toxoplasma gondii growth in IFN-gamma-treated host cells; active compounds read low. activity change, negative = inhibition, % (test concentration not listed); in the data active = activity change below about -70%, passing the limit was not always enough;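 also: host cells are HeLa cells infected with Toxoplasma gondii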
* marks the source's active call; other numbers are inactive results; i = inactive. The sample as a whole holds a higher share of hits than the screen did.

SMILES | Tgondii IFNg
Cc1cc(CC(C)NC(=O)c2cc3ncccn3n2)n[nH]1 (centres undefined) | -3
Cc1ccc(Nc2nc(C(=O)NCCC(C)C)nc3ccccc23)cc1 | -87*
COc1cccc(CN2CCc3c(c(C(=O)NCCCN4CCOCC4)nn3C)C2)c1 | 8
CC1CCN(S(=O)(=O)c2ccc3c(c2)CCC(=O)N3CC(=O)NC2CCCC2)CC1 | 22
Cn1cc(CN2CC[C@@H]3[C@H]2CCN3Cc2ccsc2)cn1 | -17
CCn1c(CNS(=O)(=O)c2c(C)nn(C(F)F)c2C)nc2ccccc21 | -40
COc1ccc(-c2ncnc3c2c(C(=O)N2CCCC2)c2ccccn23)cc1 | -50
Cc1ccc(S(=O)(=O)Nc2ccc3c(c2)C(=O)N([C@@H](C)CO)C[C@H](C)[C@@H](CN(C)S(=O)(=O)c2cccs2)OCCCC[C@H](C)O3)cc1 | -99*
COc1ccc(-c2nc(CCNC(=O)c3ccccc3Br)cs2)cc1 | i
CN(CCNS(=O)(=O)c1ccc2[nH]c(=O)ccc2c1)C1CCCCC1 | -29
CC(C)(C)c1ccc(S(=O)(=O)Nc2ccc(C34CC5CC(CC(C5)C3)C4)cc2)cc1 | -96*
Oc1ccc(O)c(Cc2nc3ccccc3s2)c1 | -93*
CSc1cc(-c2ccc(Cl)cc2)[nH]c(=O)c1C#N | 56
COc1ccc(C(=O)OCC2CCCN3CCCCC23)cc1 (centres undefined) | -3
Cc1cnn(Cc2nc(-c3ccc(NC(=O)c4ccc(F)cc4Cl)cc3)oc2C)c1 | -45
Cc1occc1C(=O)N1CCC2(CC(Nc3ncccc3F)CO2)C1 (centres undefined) | 7
O=C(NC1CC1)N1CCC2(CCC(=O)N2Cc2ccccc2)CC1 | 51
O=C(Nc1ncc(SCCN2CCCC2)s1)[C@]1(c2ccc(S(=O)(=O)C3CC3)cc2)C[C@H]1C1CCCCC1 | -73*
CCOC(=O)C1CCN(C2CCN(c3cccc(NS(=O)(=O)c4ccc(F)cc4)c3)CC2)CC1 | 0
Cc1nc2[nH]nc(C)n2c(=O)c1CC(=O)Nc1ncc(Cc2ccccc2F)s1 | 12
COc1ccc(Cc2nc3ccccc3n2CCCOc2ccccc2OC)cc1OC | -97*
COC(=O)C1(C)CCN(c2nc(-c3cccnc3)nc3c2cnn3C)CC1 | -41
NC(N)=N/N=C/c1c(Cl)cccc1Cl | -4
CC(C)C(=O)NC1COC2(CCN(C(=O)Cc3ccccn3)CC2)C1 (centres undefined) | -2
CC(C)(C)c1csc(=S)n1CCc1ccc(Cl)cc1 | -87*
SMILES | Tgondii IFNg
CC(C)(C)NCC(O)COc1ccccc1C(=O)CCc1ccccc1 (centres undefined) | -30
Cn1nc(-c2ccccc2)cc1NC(=O)Cn1cnc(Cl)c1Cl | 2
COc1ccc(-c2nc3c(s2)CN(S(=O)(=O)c2cccc(F)c2)CC3)cc1 | -4
CCCCC[C@H](CC(=O)NO)C(=O)N[C@H](C(=O)N1CCC[C@H]1CO)C(C)C | -77*
CC(=O)OCC(=O)[C@H]1CCC2C3CCC4=CC(=O)CC[C@]4(C)C3CC[C@@]21C (some centres undefined) | -30
CCOC(=O)c1cn[nH]c1NC(=S)Nc1cccc(C(F)(F)F)c1 | -34
O=C1CC(c2cccc3nsnc23)c2cc3cn[nH]c3cc2N1 (centres undefined) | -3
Cc1cc(C)c2c(=O)n(Cc3nc(-c4ccccc4Cl)oc3C)c(=O)n(-c3ccccc3)c2n1 | 2
Cc1oc(-c2ccc(C(=O)NCC3CCCO3)cc2)nc1CN1CCN(c2ccccc2)CC1 (centres undefined) | 95
Cc1nc(N(C)C)ncc1C(=O)Nc1ccc(-c2cccc(F)c2)cc1 | 7
O=C1COc2cc3c(cc2N1)NC(=O)CC3c1nccs1 (centres undefined) | -1
COCCN1C(=O)CCc2cc(NC(=O)c3ccc(C)cc3)ccc21 | -5
O=C(CCC(F)(F)F)N1CCCC(CCc2ccc(F)cc2F)C1 (centres undefined) | -6
Cc1cnc(N2CC3C[C@H](C(=O)N4CCN(C)CC4)N(C)C3C2)nc1 (some centres undefined) | 3
Cc1oc(-c2cccc(Oc3ccccc3)c2)nc1CN1CCN(c2ccccc2O)CC1 | 18
Cc1ccccc1-c1ncc(CNCCSc2nnnn2C)s1 | 5
COc1ccc(NC(=O)c2nnn(Cc3nc(-c4ccccc4OC)oc3C)c2C)cc1Cl | 107
COc1ccc(-c2nc3n(c(=O)c2C#N)CCCS3)cc1 | 44
COc1ccc(C2=NC3(CCN(Cc4cc(C)ccc4C)CC3)NC2=O)cc1 | 56
CCN(C)c1cc(N2CCN(Cc3ccc(OC)cc3F)CC2)ncn1 | -21
CC(C)NC(=O)[C@@H]1C[C@@H]2OCC[C@@H]2N(CCOCc2ccccc2)C1 | -29
CCOc1ccc(-c2nc3c(s2)CN(C(=O)Nc2ccccc2CC)CC3)cc1 | -4
COc1ccc(NC(=O)C(=O)NCCc2csc(-c3ccc(F)cc3)n2)cc1OC | 52
CC(C)c1cc(C(=O)Nc2ccc(Cn3cncn3)cc2)cs1 | 107
